From ChEMBL document CHEMBL1961873, “Compounds: GSK PKIS; Assays: Nanosyn kinase panel” (2012)

Experiments:
[1] = biological target: Rho-associated protein kinase 1 (Homo sapiens) (UniProt Q13464); conditions: at 1 µM;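 note: reported values are mean percent inhibition of ROCK1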
[2] = biological target: Rho-associated protein kinase 2 (Homo sapiens) (UniProt O75116); conditions: at 0.1 µM
[3] = biological target: Rho-associated protein kinase 2 (Homo sapiens) (UniProt O75116); conditions: at 1 µM
[4] = biological target: Ribosomal protein S6 kinase alpha-1 (Homo sapiens) (UniProt Q15418); conditions: at 0.1 µM
[5] = biological target: Ribosomal protein S6 kinase alpha-1 (Homo sapiens) (UniProt Q15418); conditions: at 1 µM
[6] = biological target: Ribosomal protein S6 kinase alpha-3 (Homo sapiens) (UniProt P51812); conditions: at 0.1 µM
[7] = biological target: Ribosomal protein S6 kinase alpha-3 (Homo sapiens) (UniProt P51812); conditions: at 1 µM
[8] = biological target: Ribosomal protein S6 kinase alpha-2 (Homo sapiens) (UniProt Q15349); conditions: at 0.1 µM
[9] = biological target: Ribosomal protein S6 kinase alpha-2 (Homo sapiens) (UniProt Q15349); conditions: at 1 µM
[10] = biological target: Ribosomal protein S6 kinase alpha-6 (Homo sapiens) (UniProt Q9UK32); conditions: at 0.1 µM
[11] = biological target: Ribosomal protein S6 kinase alpha-6 (Homo sapiens) (UniProt Q9UK32); conditions: at 1 µM
[12] = biological target: T1, Serine/threonine-protein kinase Sgk1 (Homo sapiens) (UniProt O00141); conditions: at 0.1 µM
T1 sequence (whole entry): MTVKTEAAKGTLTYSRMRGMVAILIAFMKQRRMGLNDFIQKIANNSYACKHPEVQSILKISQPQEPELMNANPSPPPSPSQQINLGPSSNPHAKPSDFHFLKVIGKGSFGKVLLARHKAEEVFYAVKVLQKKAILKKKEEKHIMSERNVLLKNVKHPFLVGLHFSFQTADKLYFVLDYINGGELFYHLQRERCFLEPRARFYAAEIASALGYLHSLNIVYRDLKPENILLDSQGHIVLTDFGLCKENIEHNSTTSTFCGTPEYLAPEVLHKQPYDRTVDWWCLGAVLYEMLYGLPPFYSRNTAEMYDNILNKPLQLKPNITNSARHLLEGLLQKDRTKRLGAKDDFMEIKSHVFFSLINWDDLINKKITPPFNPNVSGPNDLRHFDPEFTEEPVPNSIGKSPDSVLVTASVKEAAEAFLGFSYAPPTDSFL

[13] = biological target: T1, Serine/threonine-protein kinase Sgk1 (Homo sapiens); conditions: at 1 µM
[14] = biological target: T2, Serine/threonine-protein kinase Sgk2 (Homo sapiens) (UniProt Q9HBY8); conditions: at 0.1 µM
T2 sequence (whole entry): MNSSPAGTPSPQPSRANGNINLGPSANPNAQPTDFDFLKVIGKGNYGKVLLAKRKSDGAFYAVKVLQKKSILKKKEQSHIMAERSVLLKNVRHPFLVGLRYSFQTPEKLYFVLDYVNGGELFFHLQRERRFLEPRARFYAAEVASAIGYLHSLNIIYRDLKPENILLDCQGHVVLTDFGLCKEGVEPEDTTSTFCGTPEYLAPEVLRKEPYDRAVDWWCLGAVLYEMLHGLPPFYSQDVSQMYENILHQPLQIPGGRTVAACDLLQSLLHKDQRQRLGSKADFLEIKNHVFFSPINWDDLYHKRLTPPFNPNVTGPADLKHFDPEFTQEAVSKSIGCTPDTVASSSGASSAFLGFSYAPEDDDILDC

[15] = biological target: T2, Serine/threonine-protein kinase Sgk2 (Homo sapiens); conditions: at 1 µM
[16] = biological target: T3, Serine/threonine-protein kinase Sgk3 (Homo sapiens) (UniProt Q96BR1); conditions: at 0.1 µM
T3 sequence (whole entry): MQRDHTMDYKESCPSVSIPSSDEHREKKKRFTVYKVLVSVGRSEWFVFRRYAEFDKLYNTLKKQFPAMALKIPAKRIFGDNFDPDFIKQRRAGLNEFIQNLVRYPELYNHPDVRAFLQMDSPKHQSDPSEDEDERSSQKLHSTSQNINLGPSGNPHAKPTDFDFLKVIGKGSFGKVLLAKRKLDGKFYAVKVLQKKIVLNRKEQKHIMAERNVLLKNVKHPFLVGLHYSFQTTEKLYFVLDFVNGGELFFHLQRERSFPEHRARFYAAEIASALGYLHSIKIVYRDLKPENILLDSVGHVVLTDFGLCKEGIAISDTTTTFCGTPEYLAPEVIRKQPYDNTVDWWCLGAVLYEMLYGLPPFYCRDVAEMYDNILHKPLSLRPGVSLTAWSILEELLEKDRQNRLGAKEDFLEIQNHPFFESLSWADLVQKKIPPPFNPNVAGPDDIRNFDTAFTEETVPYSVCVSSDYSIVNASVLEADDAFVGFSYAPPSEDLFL

[17] = biological target: T3, Serine/threonine-protein kinase Sgk3 (Homo sapiens); conditions: at 1 µM
[18] = biological target: 5'-AMP-activated protein kinase catalytic subunit alpha-1 (Homo sapiens) (UniProt Q13131); conditions: at 0.1 µM
[19] = biological target: 5'-AMP-activated protein kinase catalytic subunit alpha-1 (Homo sapiens) (UniProt Q13131); conditions: at 1 µM
[20] = biological target: 5'-AMP-activated protein kinase catalytic subunit alpha-2 (Homo sapiens) (UniProt P54646); conditions: at 0.1 µM;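 note: mean inhibition measured on the AMPK complex of alpha2, beta1 and gamma1 subunits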
Chain of 5'-AMP-activated protein kinase catalytic subunit alpha-2 (Homo sapiens) (P54646 whole entry, looked up): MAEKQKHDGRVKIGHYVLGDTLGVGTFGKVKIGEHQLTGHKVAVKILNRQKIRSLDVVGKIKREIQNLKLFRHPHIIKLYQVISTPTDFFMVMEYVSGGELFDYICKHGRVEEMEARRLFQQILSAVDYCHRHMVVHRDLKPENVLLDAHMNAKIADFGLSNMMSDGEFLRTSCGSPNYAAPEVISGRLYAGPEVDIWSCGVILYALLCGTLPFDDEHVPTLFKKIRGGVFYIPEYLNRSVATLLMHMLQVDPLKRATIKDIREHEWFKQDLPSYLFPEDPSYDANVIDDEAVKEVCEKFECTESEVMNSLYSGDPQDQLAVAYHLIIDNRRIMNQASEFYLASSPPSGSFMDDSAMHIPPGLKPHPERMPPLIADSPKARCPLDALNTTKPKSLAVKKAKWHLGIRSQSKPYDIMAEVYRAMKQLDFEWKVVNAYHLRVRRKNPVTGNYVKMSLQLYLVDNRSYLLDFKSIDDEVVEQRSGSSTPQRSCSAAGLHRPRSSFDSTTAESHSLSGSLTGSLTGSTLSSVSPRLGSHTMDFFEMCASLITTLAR

Chain of Ribosomal protein S6 kinase alpha-1 (Homo sapiens) (Q15418 whole entry): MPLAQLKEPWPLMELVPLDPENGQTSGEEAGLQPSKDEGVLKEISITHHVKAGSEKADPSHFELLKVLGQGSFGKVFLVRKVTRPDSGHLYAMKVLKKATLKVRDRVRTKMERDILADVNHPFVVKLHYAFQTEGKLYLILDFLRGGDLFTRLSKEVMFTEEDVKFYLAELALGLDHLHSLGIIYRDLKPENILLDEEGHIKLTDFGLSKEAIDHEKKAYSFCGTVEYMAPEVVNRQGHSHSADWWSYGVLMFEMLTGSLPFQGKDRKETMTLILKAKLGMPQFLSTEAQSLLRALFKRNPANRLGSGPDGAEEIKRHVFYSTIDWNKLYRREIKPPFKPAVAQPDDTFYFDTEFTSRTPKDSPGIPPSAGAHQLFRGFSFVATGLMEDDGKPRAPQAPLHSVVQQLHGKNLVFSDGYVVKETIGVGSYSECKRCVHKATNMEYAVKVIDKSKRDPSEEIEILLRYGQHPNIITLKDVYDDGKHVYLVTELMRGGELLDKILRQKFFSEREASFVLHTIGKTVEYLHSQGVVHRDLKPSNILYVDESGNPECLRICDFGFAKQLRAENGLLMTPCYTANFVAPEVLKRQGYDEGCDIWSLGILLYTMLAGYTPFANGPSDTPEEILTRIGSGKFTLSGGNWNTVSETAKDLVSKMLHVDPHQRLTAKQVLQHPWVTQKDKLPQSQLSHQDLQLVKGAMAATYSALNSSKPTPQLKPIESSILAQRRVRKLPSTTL
Chain of Rho-associated protein kinase 2 (Homo sapiens) (O75116 whole entry, looked up): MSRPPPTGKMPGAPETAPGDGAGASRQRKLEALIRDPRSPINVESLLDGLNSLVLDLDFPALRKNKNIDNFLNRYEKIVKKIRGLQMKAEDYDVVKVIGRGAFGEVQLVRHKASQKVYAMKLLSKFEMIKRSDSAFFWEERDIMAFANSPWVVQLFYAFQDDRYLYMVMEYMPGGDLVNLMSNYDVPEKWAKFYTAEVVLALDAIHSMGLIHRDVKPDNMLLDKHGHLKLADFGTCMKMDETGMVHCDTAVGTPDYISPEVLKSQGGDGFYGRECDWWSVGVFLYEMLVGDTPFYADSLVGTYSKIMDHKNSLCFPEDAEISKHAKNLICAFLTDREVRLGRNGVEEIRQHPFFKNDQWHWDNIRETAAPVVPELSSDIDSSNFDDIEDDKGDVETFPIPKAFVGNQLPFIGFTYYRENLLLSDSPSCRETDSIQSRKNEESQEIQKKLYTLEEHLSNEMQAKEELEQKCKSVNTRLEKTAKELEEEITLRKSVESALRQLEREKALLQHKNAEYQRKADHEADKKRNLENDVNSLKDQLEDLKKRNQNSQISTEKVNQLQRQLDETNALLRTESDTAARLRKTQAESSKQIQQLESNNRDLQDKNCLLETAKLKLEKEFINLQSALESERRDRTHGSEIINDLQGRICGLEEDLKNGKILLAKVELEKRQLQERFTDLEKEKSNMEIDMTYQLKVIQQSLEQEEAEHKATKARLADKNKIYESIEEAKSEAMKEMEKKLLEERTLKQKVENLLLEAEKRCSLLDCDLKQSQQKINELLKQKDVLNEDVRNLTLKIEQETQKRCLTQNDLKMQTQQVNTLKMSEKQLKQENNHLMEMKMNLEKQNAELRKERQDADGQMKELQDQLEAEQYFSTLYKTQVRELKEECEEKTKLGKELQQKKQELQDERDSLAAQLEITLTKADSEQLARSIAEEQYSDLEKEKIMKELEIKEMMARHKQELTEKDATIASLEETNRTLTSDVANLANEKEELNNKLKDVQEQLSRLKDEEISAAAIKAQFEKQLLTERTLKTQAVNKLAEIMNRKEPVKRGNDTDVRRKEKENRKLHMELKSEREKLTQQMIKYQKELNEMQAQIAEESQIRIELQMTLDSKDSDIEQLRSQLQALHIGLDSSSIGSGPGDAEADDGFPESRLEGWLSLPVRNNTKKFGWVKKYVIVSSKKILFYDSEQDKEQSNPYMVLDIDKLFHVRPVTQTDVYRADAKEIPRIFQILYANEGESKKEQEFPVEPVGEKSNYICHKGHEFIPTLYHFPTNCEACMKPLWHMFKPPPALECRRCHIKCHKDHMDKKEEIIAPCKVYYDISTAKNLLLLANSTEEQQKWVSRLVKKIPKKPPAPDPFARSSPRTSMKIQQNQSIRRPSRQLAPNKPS
Chain of Ribosomal protein S6 kinase alpha-6 (Homo sapiens) (Q9UK32 whole entry): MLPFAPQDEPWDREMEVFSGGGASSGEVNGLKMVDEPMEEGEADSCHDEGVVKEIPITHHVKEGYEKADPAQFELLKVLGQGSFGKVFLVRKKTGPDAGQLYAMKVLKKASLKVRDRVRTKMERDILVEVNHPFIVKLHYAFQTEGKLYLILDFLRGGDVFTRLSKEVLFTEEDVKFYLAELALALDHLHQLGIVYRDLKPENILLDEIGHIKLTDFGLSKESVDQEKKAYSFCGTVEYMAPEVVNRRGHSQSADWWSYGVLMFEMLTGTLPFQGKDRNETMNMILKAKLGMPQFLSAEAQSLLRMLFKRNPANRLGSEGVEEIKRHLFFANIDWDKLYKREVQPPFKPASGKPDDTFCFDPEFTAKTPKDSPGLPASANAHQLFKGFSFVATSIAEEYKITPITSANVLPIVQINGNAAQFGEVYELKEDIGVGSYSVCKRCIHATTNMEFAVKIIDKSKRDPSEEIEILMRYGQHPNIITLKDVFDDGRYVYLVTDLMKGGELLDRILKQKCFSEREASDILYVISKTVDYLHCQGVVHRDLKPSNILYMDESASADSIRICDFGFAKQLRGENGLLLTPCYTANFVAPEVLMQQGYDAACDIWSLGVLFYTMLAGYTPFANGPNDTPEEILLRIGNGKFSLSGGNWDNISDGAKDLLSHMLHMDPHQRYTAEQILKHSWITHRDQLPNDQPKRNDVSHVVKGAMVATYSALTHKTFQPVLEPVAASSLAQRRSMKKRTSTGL
Chain of Ribosomal protein S6 kinase alpha-2 (Homo sapiens) (Q15349 whole entry): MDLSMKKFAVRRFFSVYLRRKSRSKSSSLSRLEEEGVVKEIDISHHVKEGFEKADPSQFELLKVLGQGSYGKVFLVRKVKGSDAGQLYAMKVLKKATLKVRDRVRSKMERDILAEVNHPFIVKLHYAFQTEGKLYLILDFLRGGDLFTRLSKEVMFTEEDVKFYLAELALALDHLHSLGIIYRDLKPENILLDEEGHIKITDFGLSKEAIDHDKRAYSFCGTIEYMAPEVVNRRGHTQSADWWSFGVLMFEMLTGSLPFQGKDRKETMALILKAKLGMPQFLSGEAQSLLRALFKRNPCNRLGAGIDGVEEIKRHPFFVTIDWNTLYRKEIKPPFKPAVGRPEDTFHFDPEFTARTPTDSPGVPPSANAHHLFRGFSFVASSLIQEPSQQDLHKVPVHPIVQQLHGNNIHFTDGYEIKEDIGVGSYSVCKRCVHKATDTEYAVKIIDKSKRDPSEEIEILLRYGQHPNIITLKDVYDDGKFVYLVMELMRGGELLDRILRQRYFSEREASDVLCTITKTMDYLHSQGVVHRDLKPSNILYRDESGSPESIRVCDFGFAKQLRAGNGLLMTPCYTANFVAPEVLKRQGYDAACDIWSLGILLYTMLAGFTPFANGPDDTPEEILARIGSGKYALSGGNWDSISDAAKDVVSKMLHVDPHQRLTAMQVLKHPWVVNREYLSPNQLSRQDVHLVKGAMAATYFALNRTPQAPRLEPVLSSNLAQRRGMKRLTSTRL
Chain of 5'-AMP-activated protein kinase catalytic subunit alpha-1 (Homo sapiens) (Q13131 whole entry, looked up): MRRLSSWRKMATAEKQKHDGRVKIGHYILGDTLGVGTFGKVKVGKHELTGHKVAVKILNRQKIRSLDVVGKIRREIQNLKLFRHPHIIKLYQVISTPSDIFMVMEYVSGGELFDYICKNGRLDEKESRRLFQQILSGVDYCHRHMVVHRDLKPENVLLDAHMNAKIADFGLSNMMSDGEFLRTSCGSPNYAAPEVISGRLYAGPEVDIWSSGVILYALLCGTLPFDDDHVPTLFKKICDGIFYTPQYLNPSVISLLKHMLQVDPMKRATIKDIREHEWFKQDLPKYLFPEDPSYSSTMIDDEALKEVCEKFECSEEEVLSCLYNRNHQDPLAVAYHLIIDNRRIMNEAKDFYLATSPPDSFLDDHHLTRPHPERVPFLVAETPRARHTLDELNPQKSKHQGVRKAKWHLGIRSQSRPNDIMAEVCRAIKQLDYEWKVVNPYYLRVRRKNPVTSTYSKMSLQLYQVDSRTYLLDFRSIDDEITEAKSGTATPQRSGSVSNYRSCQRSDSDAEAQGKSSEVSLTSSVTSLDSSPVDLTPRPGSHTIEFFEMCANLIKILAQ

NS(=O)(=O)c1ccc(N/N=C2\C(=O)Nc3ccc(Cl)cc32)cc1
inhibition [1]: 2.29%
inhibition [2]: 3.76%
inhibition [3]: 10.6%
inhibition [4]: 1.95%
inhibition [5]: 4.81%
inhibition [6]: 1.84%
inhibition [7]: 3.95%
inhibition [8]: 1.83%
inhibition [9]: 2.94%
inhibition [10]: 0.98%
inhibition [11]: 3.15%
inhibition [12]: 3.68%
inhibition [13]: 7.28%
inhibition [14]: 2.41%
inhibition [15]: 5.65%
inhibition [16]: 4.29%
inhibition [17]: 3.61%
inhibition [18]: 6.79%
inhibition [19]: 16.1%
inhibition [20]: 1.86%

Cc1cc(-c2ccccn2)cc(C)c1/C=C/c1cncc(-c2nn[nH]n2)c1
inhibition [1]: 2.97%
inhibition [2]: 1.11%
inhibition [3]: 3.33%
inhibition [4]: -1.27%
inhibition [5]: 1.85%
inhibition [6]: -0.57%
inhibition [7]: 1.01%
inhibition [8]: 0.4%
inhibition [9]: 1.84%
inhibition [10]: -1.04%
inhibition [11]: 1.31%
inhibition [12]: 0.67%
inhibition [13]: 1.66%
inhibition [14]: 3.28%
inhibition [15]: -0.92%
inhibition [16]: 4.48%
inhibition [17]: 2.45%
inhibition [18]: 0.33%
inhibition [19]: 3.53%
inhibition [20]: 6.43%

CCS(=O)(=O)c1ccc(OC)c(Nc2ncc(-c3cccc(OC)c3)o2)c1
inhibition [1]: 2.35%
inhibition [2]: 0.89%
inhibition [3]: 1.18%
inhibition [4]: 0.6%
inhibition [5]: 4.04%
inhibition [6]: -0.45%
inhibition [7]: 0.81%
inhibition [8]: 1.33%
inhibition [9]: 4.86%
inhibition [10]: -0.11%
inhibition [11]: 3.54%
inhibition [12]: 1.35%
inhibition [13]: 2.05%
inhibition [14]: 3.12%
inhibition [15]: 5.99%
inhibition [16]: 3.65%
inhibition [17]: -0.11%
inhibition [18]: 1.32%
inhibition [19]: 1.33%
inhibition [20]: -0.63%

Cc1cc(O)cc(C)c1/C=C/c1cncc(C(=O)N(C)C)c1
inhibition [1]: 1.38%
inhibition [2]: 1.81%
inhibition [3]: 3.8%
inhibition [4]: 1.88%
inhibition [5]: 3.54%
inhibition [6]: 1.25%
inhibition [7]: 2.65%
inhibition [8]: 0.28%
inhibition [9]: 2.22%
inhibition [10]: 1.12%
inhibition [11]: 1.77%
inhibition [12]: 1.71%
inhibition [13]: 2.5%
inhibition [14]: -0.51%
inhibition [15]: 2.83%
inhibition [16]: 4.43%
inhibition [17]: 0%
inhibition [18]: 2.63%
inhibition [19]: 1.76%
inhibition [20]: 1.57%

COc1cccc(-n2nc(C)c3c(N/N=C(\C)c4ccncc4)ncnc32)c1
inhibition [1]: -1.87%
inhibition [2]: -0.57%
inhibition [3]: -1.33%
inhibition [4]: -1.25%
inhibition [5]: -0.11%
inhibition [6]: 0.34%
inhibition [7]: 1.55%
inhibition [8]: 1.45%
inhibition [9]: 0.23%
inhibition [10]: -0.47%
inhibition [11]: 0.03%
inhibition [12]: -0.15%
inhibition [13]: 0.8%
inhibition [14]: 1.28%
inhibition [15]: 5.85%
inhibition [16]: 0.38%
inhibition [17]: 0.52%
inhibition [18]: -0.66%
inhibition [19]: 0.55%
inhibition [20]: 2.15%

Cc1ccc(O)cc1Nc1ccnc2ccc(S(C)(=O)=O)cc12
inhibition [1]: 1.52%
inhibition [2]: 4.28%
inhibition [3]: 5.46%
inhibition [4]: 2.4%
inhibition [5]: 0.29%
inhibition [6]: 0.8%
inhibition [7]: 1.28%
inhibition [8]: 3.52%
inhibition [9]: 3.02%
inhibition [10]: 2.13%
inhibition [11]: 1.9%
inhibition [12]: 3.76%
inhibition [13]: 6.8%
inhibition [14]: 4.31%
inhibition [15]: 4.71%
inhibition [16]: 4.36%
inhibition [17]: 5.21%
inhibition [18]: 2.21%
inhibition [19]: 5.69%
inhibition [20]: 3.06%

COc1cc2ncnc(Nc3ccc4c(cnn4Cc4ccccc4)c3)c2cc1OC
inhibition [1]: 6.38%
inhibition [2]: 2.52%
inhibition [3]: 7.05%
inhibition [4]: 0.76%
inhibition [5]: 2.15%
inhibition [6]: 0.6%
inhibition [7]: 2.23%
inhibition [8]: 2.97%
inhibition [9]: 3.65%
inhibition [10]: 1.46%
inhibition [11]: 1.92%
inhibition [12]: 2.26%
inhibition [13]: 1.9%
inhibition [14]: 1.23%
inhibition [15]: -1.13%
inhibition [16]: 2.62%
inhibition [17]: 1.35%
inhibition [18]: 1.38%
inhibition [19]: 3.13%
inhibition [20]: 5.92%

FC(F)(F)c1ccc(-c2nn3ncccc3c2-c2ccnc(Nc3ccc4c(c3)OCCO4)n2)cc1
inhibition [1]: 2.51%
inhibition [2]: 4.66%
inhibition [3]: 8.18%
inhibition [4]: 1.49%
inhibition [5]: 3.18%
inhibition [6]: 2.19%
inhibition [7]: 5.4%
inhibition [8]: -0.87%
inhibition [9]: 0.6%
inhibition [10]: -0.08%
inhibition [11]: 0.72%
inhibition [12]: 9.07%
inhibition [13]: 10.2%
inhibition [14]: 5.69%
inhibition [15]: 10.8%
inhibition [16]: 7.48%
inhibition [17]: 12.9%
inhibition [18]: 1.3%
inhibition [19]: 4.07%
inhibition [20]: 5.75%

ON=C1CCc2cc(-c3nc(C4CCNCC4)[nH]c3-c3ccncc3)ccc21
inhibition [1]: 0.82%
inhibition [2]: -1.08%
inhibition [3]: -0.29%
inhibition [4]: -1.46%
inhibition [5]: -1.99%
inhibition [6]: -1%
inhibition [7]: -0.39%
inhibition [8]: 0.31%
inhibition [9]: 1.01%
inhibition [10]: 0.13%
inhibition [11]: -0.49%
inhibition [12]: 0.64%
inhibition [13]: 0.87%
inhibition [14]: -0.56%
inhibition [15]: -1.29%
inhibition [16]: -1.46%
inhibition [17]: -0.07%
inhibition [18]: -0.26%
inhibition [19]: -1.59%
inhibition [20]: -1.32%

CC(C)c1ccc(Nc2nccc(-c3cnn4ncccc34)n2)cc1
inhibition [1]: 10.9%
inhibition [2]: 5.29%
inhibition [3]: 24.7%
inhibition [4]: 0.96%
inhibition [5]: 3.69%
inhibition [6]: -0.01%
inhibition [7]: 2.08%
inhibition [8]: 0.12%
inhibition [9]: 2.76%
inhibition [10]: -0.42%
inhibition [11]: 1.84%
inhibition [12]: 1.8%
inhibition [13]: 3.19%
inhibition [14]: 0.34%
inhibition [15]: 3.21%
inhibition [16]: 2.01%
inhibition [17]: 0.79%
inhibition [18]: 1.84%
inhibition [19]: 3.55%
inhibition [20]: 2.35%

Oc1cccc(-c2nc(-c3ccccc3)[nH]c2-c2ccncc2)c1
inhibition [1]: 1.51%
inhibition [2]: 3.56%
inhibition [3]: 6.34%
inhibition [4]: 2.58%
inhibition [5]: 3.62%
inhibition [6]: 1.36%
inhibition [7]: 2.76%
inhibition [8]: 1.27%
inhibition [9]: 3.22%
inhibition [10]: 2.27%
inhibition [11]: 2.67%
inhibition [12]: 0.98%
inhibition [13]: 4.8%
inhibition [14]: 1.32%
inhibition [15]: 4.97%
inhibition [16]: 3.71%
inhibition [17]: 1.35%
inhibition [18]: 2.62%
inhibition [19]: 3.13%
inhibition [20]: 3.23%

CCCN1CCCC(c2ccc(Nc3nc(Nc4cc(F)ccc4C(N)=O)c4cc[nH]c4n3)c(OC)c2)C1 (stereo not given)
inhibition [1]: 67.7%
inhibition [2]: 27.2%
inhibition [3]: 71.3%
inhibition [4]: 35.1%
inhibition [5]: 72.5%
inhibition [6]: 22.6%
inhibition [7]: 40.2%
inhibition [8]: 9.15%
inhibition [9]: 38%
inhibition [10]: 19.7%
inhibition [11]: 54.1%
inhibition [12]: 3.79%
inhibition [13]: 4.78%
inhibition [14]: 1.44%
inhibition [15]: 6.37%
inhibition [16]: 4.46%
inhibition [17]: 0.16%
inhibition [18]: 6.07%
inhibition [19]: 20.3%
inhibition [20]: 4.5%
